Reference: PubChem BioAssay AID1159580 (chemical genetic matrix, 2015)
The whole screen tested about 5,500 compounds, of which about 2,000 (36%) were called active. Roughly 18% stayed inconclusive and do not appear here. No stated cut-off is given here; in the data, active means normalized growth mostly below about 0.91 (no sharp cut-off); inconclusive means no clear call, values can overlap the other calls; inactive means mostly above about 0.92. The list shows a part of the results.

Experiment: chemical genetic growth profiling, strain panel (AID 1159580);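 further: tested at 20 µM; growth read once vehicle control cultures reached saturation at 30 °C; 1 = growth at the plate median or of vehicle wells; lower values mean less growth of the strain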
Conditions: S. cerevisiae deletion strains, growth OD

Measured: normalized growth

CN(C)CCc1c[nH]c2ccc(C[C@H]3COC(=O)N3)cc12
inactive: locus YAL021C, strain ccr4, hits give low values 1.02 | locus YAL026C, strain drs2, hits give low values 1.01 | locus YAL030W, strain snc1, hits give low values 1.01 | locus YBL061C, strain skt5, hits give low values 1.01 | locus YBR009C, strain hhf1, hits give low values 1.01 | locus YBR023C, strain chs3, hits give low values 1.01 | locus YBR171W, strain sec66, hits give low values 1.02 | locus YBR231C, strain swc5, hits give low values 0.993 | locus YBR279W, strain paf1, hits give low values 1.01 | locus YCL011C, strain gbp2, hits give low values 1.01 | locus YCL016C, strain dcc1, hits give low values 1 | locus YCL061C, strain MRC1, hits give low values 1.01 | locus YCL069W, strain vba3, hits give low values 1.01 | locus YCR088W, strain abp1, hits give low values 1.01 | locus YDL005C, strain med2, hits give low values 1.01 | locus YDL040C, strain nat1, hits give low values 1.01 | locus YDR001C, strain nth1, hits give low values 1.01 | locus YDR069C, strain doa4, hits give low values 1.02 | locus YDR137W, strain rgp1, hits give low values 0.993 | locus YDR159W, strain sac3, hits give low values 1.04 | locus YDR195W, strain ref2 0.978 | locus YDR297W, strain sur2, hits give low values 1.01 | locus YDR334W, strain swr1, hits give low values 1.02 | locus YDR335W, strain msn5, hits give low values 1.01 | locus YDR392W, strain spt3, hits give low values 1.03 | locus YEL003W, strain gim4, hits give low values 1 | locus YEL037C, strain rad23, hits give low values 1.01 | locus YEL061C, strain CIN8 (second series), hits give low values 1.01 | locus YER015W, strain faa2, hits give low values 1.01 | locus YER016W, strain bim1, hits give low values 1.01 | locus YER111C, strain swi4, hits give low values 1.02 | locus YER155C, strain BEM2 (second series), hits give low values 1.06 | locus YFR010W, strain ubp6, hits give low values 1.02 | locus YGL167C, strain pmr1, hits give low values 1.01 | locus YGL173C, strain kem1, hits give low values 1 | locus YGL227W, strain vid30, hits give low values 1.01 | locus YGL240W, strain doc1, hits give low values 1.01 | locus YGL253W, strain hxk2, hits give low values 0.998 | locus YHR013C, strain ard1, hits give low values 1 | locus YHR027C, strain rpn1, hits give low values 1.01 | locus YHR030C, strain SLT2, hits give low values 1.02 | locus YHR079C, strain IRE1, hits give low values 0.986 | locus YHR142W, strain chs7, hits give low values 0.992 | locus YJL092W, strain hpr5, hits give low values 1.01 | locus YJL095W, strain BCK1 (second series), hits give low values 1.01 | locus YJL095W, strain BCK1, hits give low values 1 | locus YJL115W, strain asf1, hits give low values 1.01 | locus YJL129C, strain trk1, hits give low values 0.988 | locus YJL154C, strain vps35, hits give low values 1.01 | locus YJL164C, strain tpk1, hits give low values 1.02 | locus YJL166W, strain qcr8, hits give low values 1.01 | locus YJR066W, strain TOR1, hits give low values 0.966 | locus YKL160W, strain elf1, hits give low values 1 | locus YKR026C, strain gcn3, hits give low values 0.992 | locus YKR091W, strain srl3, hits give low values 0.997 | locus YLL001W, strain dnm1, hits give low values 1.01 | locus YLL026W, hits give low values 1.01 | locus YLL041C, strain sdh2, hits give low values 1.01 | locus YLR027C, strain aat2, hits give low values 1.01 | locus YLR113W, strain HOG1, hits give low values 0.972 | locus YLR221C, strain rsa3, hits give low values 1.02 | locus YLR258W, strain gsy2, hits give low values 1.01 | locus YLR262C, strain YPT6 (second series), hits give low values 1.01 | locus YLR320W, strain mms22, hits give low values 1.01 | locus YLR342W, strain FKS1, hits give low values 1.01 | locus YLR357W, strain rsc2, hits give low values 0.973 | locus YLR370C, strain arc18, hits give low values 1.01 | locus YLR384C, strain iki3, hits give low values 1 | locus YML120C, strain ndi1, hits give low values 1.02 | locus YMR058W, strain fet3, hits give low values 1.01 | locus YMR125W, strain sto1, hits give low values 1.01 | locus YMR129W, hits give low values 1.01 | locus YMR205C, strain PFK2, hits give low values 0.998 | locus YMR231W, strain pep5, hits give low values 1 | locus YNL071W, strain lat1, hits give low values 1.01 | locus YNL183C, strain NPR1, hits give low values 0.978 | locus YNL209W, strain ssb2, hits give low values 1.01 | locus YNL248C, strain rpa49, hits give low values 1 | locus YNL322C, strain KRE1 (second series), hits give low values 1.01 | locus YNR049C, strain mso1, hits give low values 1.01 | locus YOR001W, strain rrp6, hits give low values 0.998 | locus YOR070C, strain gyp1, hits give low values 1.01 | locus YOR080W, strain dia2, hits give low values 1 | locus YOR083W, strain WHI5, hits give low values 1 | locus YOR106W, strain vam3, hits give low values 1 | locus YOR231W, strain MKK1, hits give low values 0.999 | locus YOR265W, strain rbl2, hits give low values 1.01 | locus YOR270C, strain vph1, hits give low values 0.991 | locus YOR290C, strain snf2, hits give low values 1.01 | locus YPL051W, strain arl3, hits give low values 1.01 | locus YPL078C, strain atp4, hits give low values 1 | locus YPL106C, strain sse1, hits give low values 1.04 | locus YPL240C, strain hsp82, hits give low values 1.01 | locus YPL256C, strain CLN2, hits give low values 1.02
